Test [1] in a line: ATG_M_32_CIS: Attagene CIS-FACTORIAL HepG2 Assay for M32 Transcription Factor (Internal Marker) (AID 2282949).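 Further: background control marker of the multiplexed CIS panel rather than a real target.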 Particulars: HepG2 Attagene cis-factorial M32 reporter, mRNA; actives raise or lower the signal. Summed up: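 Using DMSO as baseline, bidirectional curve fits were applied to reporter mRNA signals. These came from transiently transfected HepG2 cells exposed for 24 h, with RNA analysed by RT-PCR, FAM primer extension, HpaI digestion and CE.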

The nature of test [2]: ATG_M_06_CIS: Attagene CIS-FACTORIAL HepG2 Assay for M06 Transcription Factor (Internal Marker) (AID 2282950). Particulars: HepG2 Attagene CIS-FACTORIAL M06 internal marker reporter; actives raise or lower the signal. Summed up:
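Serves as a background control readout. Transfected HepG2 exposed to compounds for 24 h, then reporter transcripts quantified by fluorescent RT-PCR and capillary electrophoresis. Both directions fitted against DMSO baseline.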

Test [3] addresses Hypoxia-inducible factor 1-alpha (Homo sapiens) (UniProt Q16665). Nature of the test: ATG_HIF1a_CIS: Attagene CIS-FACTORIAL HepG2 Assay for human Hypoxia Inducible Factor 1 (HIF1A) (AID 2282951). The following applies: HepG2 Attagene cis-factorial HIF1a reporter transcription; actives raise or lower the signal. Summed up:
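Measures endogenous transcription-factor activity through cis-regulated reporter mRNA in HepG2. Cells dosed 24 h; transcripts quantified by RT-PCR with 6-FAM-labelled products separated by capillary electrophoresis; DMSO serves as negative control.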

The target of test [4] is Hepatocyte nuclear factor 6 (Homo sapiens) (UniProt Q9UBC0). Kind of test: ATG_HNF6_CIS: Attagene CIS-FACTORIAL HepG2 Assay for human Hepatocyte Nuclear Factor 6 (HNF6) (AID 2282952). The following applies: HepG2 Attagene cis-factorial HNF6 reporter transcription; actives raise or lower the signal. In outline: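 Endogenous transcription factor activity in human HepG2 liver cells was captured through cis-regulated reporter constructs. After 24 h treatment, reporter mRNA was measured by RT-PCR with capillary electrophoresis, and activity was fitted in both directions relative to DMSO.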
Sequence of Hepatocyte nuclear factor 6 (Homo sapiens) (Q9UBC0 whole entry, looked up): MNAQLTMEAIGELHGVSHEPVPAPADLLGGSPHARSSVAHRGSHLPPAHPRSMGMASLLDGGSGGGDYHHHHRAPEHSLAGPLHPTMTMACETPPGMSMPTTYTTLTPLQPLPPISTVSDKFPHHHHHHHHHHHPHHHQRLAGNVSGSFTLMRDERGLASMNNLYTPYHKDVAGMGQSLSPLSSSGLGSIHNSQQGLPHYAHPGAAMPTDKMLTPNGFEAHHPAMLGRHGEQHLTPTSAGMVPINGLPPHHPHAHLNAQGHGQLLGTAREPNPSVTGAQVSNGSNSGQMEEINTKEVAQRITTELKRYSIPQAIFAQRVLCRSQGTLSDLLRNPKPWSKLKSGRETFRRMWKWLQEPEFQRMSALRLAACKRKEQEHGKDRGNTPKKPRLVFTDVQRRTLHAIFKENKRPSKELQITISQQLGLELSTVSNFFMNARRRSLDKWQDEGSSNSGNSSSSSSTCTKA

Test [5] in a line: ATG_MRE_CIS: Attagene CIS-FACTORIAL HepG2 Assay for human Metal Responsive Element (MRE) (AID 2282954). Particulars: HepG2 MRE cis-reporter transcription, Attagene multiplex; actives raise or lower the signal. Summed up:
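RT-PCR/capillary electrophoresis readout of reporter mRNA, 24 h post-dosing, in HepG2 cells transfected with multiplexed cis-regulated reporter constructs. Gain or loss of signal fitted bidirectionally against DMSO baseline.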

Test [6] is described as follows: ATG_PBREM_CIS: Attagene CIS-FACTORIAL HepG2 Assay for human Phenobarbital-responsive Enhancer Module (PBREM) (AID 2282955). Particulars: HepG2 PBREM cis-reporter, Attagene multiplexed transcription; actives raise or lower the signal. In outline:
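Fluorescence of labelled reporter cDNA fragments, resolved by capillary electrophoresis, gives mRNA induction in transfected HepG2 cells treated for 24 h; DMSO serves as negative control and baseline.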

For test [7], the target named is Paired box protein Pax-6 (Homo sapiens) (UniProt P26367). Kind of test: ATG_Pax6_CIS: Attagene CIS-FACTORIAL HepG2 Assay for human Paired Box 6 (PAX6) (AID 2282956). The following applies: HepG2 CIS-FACTORIAL PAX6 reporter transcription, RNA readout; actives raise or lower the signal. In outline:
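Read-out is reporter transcript level, measured by RT-PCR with fluorescent primer extension and capillary electrophoresis after 24 h dosing of transfected HepG2 cells. Activity in either direction fitted relative to DMSO control.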

The nature of test [8]: ATG_PXRE_CIS: Attagene CIS-FACTORIAL HepG2 Assay for human Pregnane X Receptor Element (PXRE) (AID 2282957). Particulars: HepG2 Attagene CIS-FACTORIAL PXRE reporter, mRNA; actives raise or lower the signal. Summed up:
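Endogenous transcription factor activity in HepG2 was gauged through induction of reporter mRNA driven by a cis-regulating promoter element, sampled 24 h post-treatment. Activity was fitted in both directions against DMSO negative control.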

Test [9] in a line: ATG_PPRE_CIS: Attagene CIS-FACTORIAL HepG2 Assay for human Peroxisome Proliferator-activated Response Element (PPRE) (AID 2282958). The following applies: HepG2 PPRE cis-element reporter, Attagene transcription factor profiling; actives raise or lower the signal. Summed up: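 Cells are first transfected transiently with the multiplexed reporter library, then dosed for 24 h. Total RNA is reverse-transcribed, amplified, fluorescently end-labeled and HpaI-cut before capillary electrophoresis; activity is fitted bidirectionally against DMSO controls.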

The nature of test [10]: ATG_Sox_CIS: Attagene CIS-FACTORIAL HepG2 Assay for human SRY-box transcription factor (SOX) (AID 2282960). Particulars: HepG2 Attagene cis-factorial SOX reporter, mRNA; actives raise or lower the signal. In outline:
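Transient MRTU transfection of HepG2; 24 h compound incubation; TriZol RNA, oligo(dT) RT, PCR, 6-FAM primer extension, HpaI cut, CE. Bidirectional fit, DMSO = baseline.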

Test [11] concerns the target Transcription factor Sp1 (Homo sapiens) (UniProt P08047). Nature of the test: ATG_Sp1_CIS: Attagene CIS-FACTORIAL HepG2 Assay for human Specificity Protein 1 (Sp1) (AID 2282961). Particulars: HepG2 Sp1 cis-reporter transcription, actives raise or lower the signal. In outline:
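Endogenous Sp1 activity was gauged in human liver HepG2 cells bearing transfected reporter units under a cis-regulating promoter. After 24 h dosing, reporter mRNA was quantified by RT-PCR with capillary electrophoresis, and activity fitted bidirectionally versus DMSO.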

The nature of test [12]: ATG_SREBP_CIS: Attagene CIS-FACTORIAL HepG2 Assay for human Sterol Regulatory Element Binding (SREBP) (AID 2282962). Particulars: HepG2 Attagene cis-factorial SREBP reporter, mRNA; actives raise or lower the signal. In outline: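 Endogenous SREBP activity read as cis-element-driven reporter transcript in transiently transfected HepG2, 24 h post-dosing; quantified via RT-PCR plus capillary electrophoresis of fluorescent fragments. Gain or loss of signal fitted relative to DMSO baseline.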

Test [13] deals with Signal transducer and activator of transcription 3 (Homo sapiens) (UniProt P40763). Nature of the test: ATG_STAT3_CIS: Attagene CIS-FACTORIAL HepG2 Assay for human Signal Transducer and Activator of Transcription 3 (STAT3) (AID 2282963). The following applies: HepG2, Attagene cis-factorial STAT3 reporter transcription; actives raise or lower the signal. In outline:
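Readout: fluorescent reporter mRNA fragments resolved by capillary electrophoresis. Setup: HepG2 transfected with MRTUs reporting endogenous transcription-factor activity, dosed 24 h. Gain or loss of signal fitted bidirectionally against DMSO control.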

Test [14] is described as follows: ATG_TA_CIS: Attagene CIS-FACTORIAL HepG2 Assay for human TA Basal Promoter (AID 2282964). Particulars: HepG2 Attagene CIS-factorial TA basal promoter reporter; actives raise or lower the signal. Summed up: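 Background-control readout: TA basal promoter reporter mRNA, fitted in both directions relative to DMSO. Measured by RT-PCR and capillary electrophoresis 24 hours after treating HepG2 human liver cells transiently carrying multiplexed cis-regulated reporter constructs.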

Test [15] in a line: ATG_TCF_b_cat_CIS: Attagene CIS-FACTORIAL HepG2 Assay for human T-Cell-Factor with beta-catenin (TCF/b-cat) (AID 2282965). Particulars: HepG2 TCF/beta-catenin cis-reporter transcription, actives raise or lower the signal. In outline: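 Cells of the HepG2 line carry transiently transfected reporter units whose promoters respond to endogenous factors. Twenty-four hours post-dosing, reporter mRNA induction is measured by fluorescent RT-PCR and capillary electrophoresis, with DMSO as baseline.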

Test [16] is described as follows: ATG_TAL_CIS: Attagene CIS-FACTORIAL HepG2 Assay for human TAL Basal Promoter (AID 2282966).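 Further: background control endpoint measuring basal TAL promoter reporter mRNA not a specific factor.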 Particulars: HepG2 Attagene cis-factorial TAL promoter reporter; actives raise or lower the signal. Summed up: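 Endogenous transcription-factor activity is sensed in HepG2 cells through transfected cis-promoter reporter constructs. After 24 h dosing, reporter transcripts are quantified by RT-PCR and capillary electrophoresis. Gain or loss of signal is fitted relative to DMSO.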

Test [17] can be described thus: ATG_VDRE_CIS: Attagene CIS-FACTORIAL HepG2 Assay for human Vitamin D Receptor Element (VDRE) (AID 2282968). The following applies: HepG2 VDRE cis-reporter transcription, actives raise or lower the signal. Summed up:
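Transient MRTU transfection of HepG2, 24 h compound exposure. Readout: reporter transcripts via RT-PCR and capillary electrophoresis, fluorescence. Bidirectional fit vs DMSO.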

The target in test [18] is Heat shock factor protein 1 (Homo sapiens) (UniProt Q00613). Kind of test: ATG_HSE_CIS: Attagene CIS-FACTORIAL HepG2 Assay for human Heat Shock Transcription Factor 1 (HSE) (AID 2282953). The following applies: HepG2 HSE cis-reporter, Attagene RNA transcription; actives raise or lower the signal. In outline:
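Endogenous transcription factor activity in transiently transfected HepG2, read as reporter mRNA by RT-PCR with fluorescent capillary electrophoresis after 24 h. Gain or loss of signal fitted versus DMSO baseline.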

Test [19] is described as follows: ATG_RORE_CIS: Attagene CIS-FACTORIAL HepG2 Assay for human RAR-related Orphan Receptor Element (RORE) (AID 2282959). Particulars: HepG2 Attagene cis-factorial RORE reporter, mRNA; actives raise or lower the signal. In outline: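 Cells were HepG2 carrying transfected cis-regulated reporter constructs, dosed for 24 hours. Total RNA was reverse-transcribed and reporter cDNA amplified, fluorescently labeled and sized by capillary electrophoresis. Activity was fitted bidirectionally relative to DMSO.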

Test [20] can be described thus: ATG_TGFb_CIS: Attagene CIS-FACTORIAL HepG2 Assay for human Transforming Growth Factor (TGF) (AID 2282967). Particulars: HepG2 Attagene CIS TGFb reporter, mRNA transcription; actives raise or lower the signal. In outline:
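Endogenous TGFB1-linked transcription factor activity read as reporter mRNA via RT-PCR and capillary electrophoresis, 24 h after dosing transiently transfected HepG2 cells. Gain or loss of signal fitted relative to DMSO.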

Activity calls are given as the source filed them. How the source made its calls: active means hit-call score of the fitted dose curve at least 0.9, where 1 is the maximum; inactive means score below 0.9.

Sequence of Hypoxia-inducible factor 1-alpha (Homo sapiens) (Q16665 whole entry, looked up): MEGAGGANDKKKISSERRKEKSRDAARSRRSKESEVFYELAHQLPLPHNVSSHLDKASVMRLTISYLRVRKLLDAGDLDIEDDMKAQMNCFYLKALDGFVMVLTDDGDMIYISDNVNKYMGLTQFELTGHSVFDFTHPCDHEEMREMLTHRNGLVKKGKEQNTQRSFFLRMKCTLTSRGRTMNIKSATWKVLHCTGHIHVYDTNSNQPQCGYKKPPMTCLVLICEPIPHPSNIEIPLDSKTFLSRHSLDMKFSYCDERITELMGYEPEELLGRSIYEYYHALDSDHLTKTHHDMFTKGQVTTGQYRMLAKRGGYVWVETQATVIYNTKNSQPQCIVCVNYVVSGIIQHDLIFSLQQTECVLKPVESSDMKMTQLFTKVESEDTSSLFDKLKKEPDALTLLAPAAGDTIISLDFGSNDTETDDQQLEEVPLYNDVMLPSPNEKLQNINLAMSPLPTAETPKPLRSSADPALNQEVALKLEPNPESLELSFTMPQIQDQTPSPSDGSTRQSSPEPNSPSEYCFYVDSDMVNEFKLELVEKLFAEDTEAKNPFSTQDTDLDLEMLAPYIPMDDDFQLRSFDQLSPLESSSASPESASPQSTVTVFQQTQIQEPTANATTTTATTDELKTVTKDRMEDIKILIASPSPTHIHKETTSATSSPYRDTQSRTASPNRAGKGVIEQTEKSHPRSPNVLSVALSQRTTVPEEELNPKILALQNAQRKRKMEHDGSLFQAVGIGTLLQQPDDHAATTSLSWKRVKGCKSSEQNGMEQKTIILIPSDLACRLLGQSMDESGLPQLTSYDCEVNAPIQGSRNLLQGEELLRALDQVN
Sequence of Paired box protein Pax-6 (Homo sapiens) (P26367 whole entry, looked up): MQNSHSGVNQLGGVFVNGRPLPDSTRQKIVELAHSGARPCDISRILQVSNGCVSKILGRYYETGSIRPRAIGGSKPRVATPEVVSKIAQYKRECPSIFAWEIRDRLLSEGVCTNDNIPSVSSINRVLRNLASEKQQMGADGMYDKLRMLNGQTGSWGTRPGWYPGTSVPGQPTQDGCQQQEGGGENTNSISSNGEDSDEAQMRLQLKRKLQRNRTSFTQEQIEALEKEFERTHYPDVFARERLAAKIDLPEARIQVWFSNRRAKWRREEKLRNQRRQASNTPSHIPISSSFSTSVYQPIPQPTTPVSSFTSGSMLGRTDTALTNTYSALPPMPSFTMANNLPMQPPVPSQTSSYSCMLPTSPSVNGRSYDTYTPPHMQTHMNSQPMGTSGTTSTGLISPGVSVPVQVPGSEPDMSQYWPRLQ
Sequence of Heat shock factor protein 1 (Homo sapiens) (Q00613 whole entry, looked up): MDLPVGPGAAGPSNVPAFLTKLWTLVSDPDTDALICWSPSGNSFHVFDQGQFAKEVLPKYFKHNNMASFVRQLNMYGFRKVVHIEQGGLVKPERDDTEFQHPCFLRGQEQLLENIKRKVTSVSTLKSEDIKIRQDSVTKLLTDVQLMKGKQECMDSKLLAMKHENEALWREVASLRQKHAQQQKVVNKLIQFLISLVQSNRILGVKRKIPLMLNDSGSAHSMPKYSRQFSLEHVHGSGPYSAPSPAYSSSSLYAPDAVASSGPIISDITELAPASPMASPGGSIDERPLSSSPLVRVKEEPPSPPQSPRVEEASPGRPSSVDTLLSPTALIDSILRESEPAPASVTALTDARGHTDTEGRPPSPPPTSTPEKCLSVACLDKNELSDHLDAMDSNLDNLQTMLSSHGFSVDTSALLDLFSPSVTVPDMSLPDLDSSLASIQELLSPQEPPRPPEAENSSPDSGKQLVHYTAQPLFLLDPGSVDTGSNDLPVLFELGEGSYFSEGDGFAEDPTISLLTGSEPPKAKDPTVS
Sequence of Signal transducer and activator of transcription 3 (Homo sapiens) (P40763 whole entry, looked up, the tested form may be a part): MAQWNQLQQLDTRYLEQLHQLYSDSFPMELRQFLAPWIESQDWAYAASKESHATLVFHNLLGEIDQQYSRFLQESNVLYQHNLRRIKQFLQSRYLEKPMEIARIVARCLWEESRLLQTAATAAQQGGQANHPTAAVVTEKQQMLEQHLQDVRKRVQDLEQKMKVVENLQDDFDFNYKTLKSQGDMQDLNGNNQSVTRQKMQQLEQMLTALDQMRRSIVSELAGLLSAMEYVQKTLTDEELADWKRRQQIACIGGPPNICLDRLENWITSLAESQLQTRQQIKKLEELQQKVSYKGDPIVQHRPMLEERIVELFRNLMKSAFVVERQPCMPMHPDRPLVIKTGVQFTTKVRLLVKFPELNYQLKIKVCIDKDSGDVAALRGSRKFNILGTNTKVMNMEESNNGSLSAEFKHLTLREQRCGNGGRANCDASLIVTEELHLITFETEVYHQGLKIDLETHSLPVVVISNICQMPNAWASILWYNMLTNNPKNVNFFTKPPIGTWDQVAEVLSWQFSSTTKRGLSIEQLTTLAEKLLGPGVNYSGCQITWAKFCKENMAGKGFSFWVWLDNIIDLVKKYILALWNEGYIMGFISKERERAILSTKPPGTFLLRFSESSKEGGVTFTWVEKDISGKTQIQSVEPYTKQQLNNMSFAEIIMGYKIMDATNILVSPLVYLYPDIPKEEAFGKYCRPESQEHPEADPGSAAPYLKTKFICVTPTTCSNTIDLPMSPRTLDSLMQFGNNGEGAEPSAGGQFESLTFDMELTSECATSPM
Sequence of Transcription factor Sp1 (Homo sapiens) (P08047 whole entry, looked up): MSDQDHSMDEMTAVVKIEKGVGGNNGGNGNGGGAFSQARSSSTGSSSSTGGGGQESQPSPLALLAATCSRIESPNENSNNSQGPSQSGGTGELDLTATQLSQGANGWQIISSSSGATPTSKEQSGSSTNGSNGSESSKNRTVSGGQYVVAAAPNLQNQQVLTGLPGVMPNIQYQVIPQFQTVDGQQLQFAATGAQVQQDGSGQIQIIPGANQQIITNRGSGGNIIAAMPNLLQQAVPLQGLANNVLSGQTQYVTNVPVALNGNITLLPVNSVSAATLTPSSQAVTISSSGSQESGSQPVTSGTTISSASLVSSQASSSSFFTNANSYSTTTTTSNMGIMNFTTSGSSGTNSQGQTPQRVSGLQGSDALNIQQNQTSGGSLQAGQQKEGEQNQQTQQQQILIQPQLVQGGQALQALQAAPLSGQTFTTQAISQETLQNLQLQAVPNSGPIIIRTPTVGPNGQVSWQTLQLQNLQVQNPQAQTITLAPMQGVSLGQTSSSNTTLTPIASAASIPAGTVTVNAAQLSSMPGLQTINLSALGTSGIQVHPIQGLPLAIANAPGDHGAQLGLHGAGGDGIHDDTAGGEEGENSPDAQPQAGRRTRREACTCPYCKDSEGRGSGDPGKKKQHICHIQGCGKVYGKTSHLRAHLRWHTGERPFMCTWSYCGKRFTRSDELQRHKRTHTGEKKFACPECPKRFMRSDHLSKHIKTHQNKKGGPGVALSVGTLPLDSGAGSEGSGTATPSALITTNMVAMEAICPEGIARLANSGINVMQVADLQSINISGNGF

As a reminder, the AC50 is the midpoint of the concentration-response curve, whichever way the signal moves. For `c1csc(-c2ccc(-c3cccs3)s2)c1`, the call in [1], in test [2], in test [4], in [7], in test [10] and in test [11] was inactive. The call in [12], in [13], in test [15] and in test [16] was inactive. The AC50 in test [3] was 3.28 µM (active); in test [5], 3.99 µM (active); in test [6] it was 2.58 µM (active); in test [8] it was 5.21 µM (active); in [9], 2.09 µM (active); in test [14], 4.42 µM (active). Further, the AC50 in test [17] is 3.41 µM (active).

Consider `N#Cc1ccccc1Cl`, for which the molecule was called inactive in test [1], in [2], in test [3], in [4], in [18] and in test [5]. Moreover, the molecule was called inactive in [7], in test [9], in [19], in test [10], in test [11] and in test [12]. Further, the call in [13], in [14], in [15], in test [16], in test [20] and in test [17] was inactive.

As to `O=CCCl`, the molecule was called inactive in test [1], in test [2], in test [19], in test [10], in test [11] and in [13]. Besides, the molecule was classed as inactive in [15], in test [16] and in [20]. In addition, the AC50 in [3] is 55 µM (active); in [4], 32.6 µM (active); in [18], 48.6 µM (active); in [5] it was 43.2 µM (active); in [7] it was 42.5 µM (active); in [8], 37.2 µM (active). Moreover, the AC50 in [14] is 182 µM (active); in test [17], 32.3 µM (active).

On to `CN(C)C(=S)S`, for which the result in [1], in test [2], in test [3], in test [4], in test [18] and in test [5] was inactive. For the same molecule, the outcome in [7], in test [10], in test [11], in test [12], in test [13] and in test [14] was inactive. The outcome in test [15], in test [16], in test [20] and in test [17] was inactive. In test [8], the AC50 is 26.3 µM (active).

(Values after PubChem BioAssay (EPA / NIEHS).)
